Only some compounds are listed: those with a hit (about 4.6% of all), similar ones and a draw of the others.
HIF-2a block: HIF-2a reporter inhibitors, primary screen, luminescence, 786-0 RCC cells; inhibition, % at 18.8 µM; AID 624352, 2012; 786-0 RCC cells HIF-2a reporter, luciferase luminescence, overnight; actives 0.72% (n = 360,000);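 active = inhibition of the luminescence signal of 40% or more relative to plate controls, in a single-dose primary screen at 18.75 µM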
KKLEB cytotox: cytotoxicity in KKLEB CF airway cells, primary screen, cytotoxicity control for CF NF-kB inhibitor project, cell-based, uHTS, fluorescence assay plates | actives 0.36% (n = 360,000) | activity change (cytotoxicity), % at 5 µM | AID 602141, 2011 | KKLEB CF airway cells viability, ATPlite luminescence, overnight; hits give low values; cells stimulated with P. aeruginosa culture filtrate;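 active = corrected activity change at or below -50% at 5 µM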
Mdm2-MdmX inh: inhibitors of human Mdm2-MdmX association, primary screen, cell-based, luminescence, split luciferase, SaOS-2, uHTS. inhibition, % at 8 µM. SaOS-2 split-luciferase Mdm2/MdmX complementation. actives 3% (n = 330,000). Protein Mdm4 (Homo sapiens) + E3 ubiquitin-protein ligase Mdm2 (Homo sapiens), …;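 active = inhibition of at least 50% at 8 µM in the primary screen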
Peg3 prom inh: Peg3 promoter-driven luciferase inhibitors, primary screen, cell-based, HeLa, luciferase luminescence; actives 1.7% (n = 360,000); HeLa PEG-Prom luciferase reporter, overnight; inhibition, % at 20 µM;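 active = inhibition of at least 50% at 20 µM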
ABHD5 PLIN5 PPI: ABHD5-PLIN5 interaction inhibitors, primary screen, cell lysate, split luciferase complementation, luminescence; Perilipin-5 (Homo sapiens) + 1-acylglycerol-3-phosphate O-acyltransferase ABHD5 (Homo …; Split G. princeps luciferase complementation, 4 h; inhibition, % at 4 µM; actives 0.78% (n = 360,000);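 active = inhibition above the mean inhibition across every tested compound plus 3 SD, cut at about 22% in these data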;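 also: 0% = DMSO only wells and the 100% control is not disclosed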
CF NFkB inh: inhibitors of PAF-induced NF-kB signaling, primary screen, cell-based, GFP fluorescence, uHTS; actives 0.86% (n = 360,000); inhibition, % at 5 µM; KKLEB NF-kB-GFP reporter, GFP fluorescence overnight;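 active = at least 50% inhibition at 5 µM, scaled per plate between neutral and stimulator controls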;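 also: PAF is a Pseudomonas aeruginosa culture filtrate used as stimulus; plate controls were PAF-stimulated DMSO wells for no effect and unstimulated DMSO wells for full effect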
* hit, by the source's call; . = no result shown.

SMILES	HIF-2a block	KKLEB cytotox	Mdm2-MdmX inh	Peg3 prom inh	ABHD5 PLIN5 PPI	CF NFkB inh
CCCN1C(=O)/C(=C/c2nc3ccccc3c(=O)[nH]2)c2ccccc21	20	5	19	47	1	-32
CC(=O)Nc1ccc(C(=O)N2CCCCC2c2cc(C(=O)N3CCOCC3)no2)cc1 (stereo not drawn)	10	2	.	-5	-4	-2
CCc1c(C2(O)CCCCC2)[nH]c2cc(C(F)(F)F)ccc12	14	5	45	67*	-31	27
CC(=O)Nc1ccc(C=NNC(=O)c2ccc(NS(=O)(=O)c3cccs3)cc2)cc1	-36	8	-5	100*	-15	-10
CCc1ccc(OCC(=O)NC(NC(=S)Nc2ccccc2)C(Cl)(Cl)Cl)cc1 (stereo not drawn)	23	-12	43	46	-22	2
COc1cc(OC)c2c(-c3cccc(-c4ccc(C#N)cc4)c3)cc(=O)oc2c1	-3	0	43	8	-4	2
O=C(Oc1ccc(Cl)c2cccnc12)c1cccc([N+](=O)[O-])c1	-1	-32	-1	18	-3	28
O=C(NC1CCCCC1)c1nn2c(C(F)(F)F)cc(-c3ccco3)nc2c1Br	21	-14	7	-2	10	16
O=C(C[C@@H]1CC[C@@H](NC(=O)Nc2cccc(F)c2)[C@@H](CO)O1)NCC1CCCCC1	10	.	.	.	5	.
CC(=O)NN(O)C1N(C)C(=O)N(Cc2ccccc2)C1(C)C (stereo not drawn)	10	1	-17	0	4	4
CC1(C)Oc2ccc3ccc(=O)oc3c2/C(=C/Nc2cccc(O)c2)C1=O	2	10	30	20	-1	-7
NC(Cc1ccc(F)cc1)c1csc(NC(=O)NC(c2ccccc2)c2ccccc2)n1 (stereo not drawn)	-17	-31	.	96*	-4	31
CCOc1ccc(NC(=O)N(O)C2(C#N)CCCCC2)cc1	6	7	.	96*	-1	-7
Cc1cc(C(=O)CCl)c(C)n1-c1ccon1	-1	9	.	53*	2	58*
CCn1c(/C=C/c2c(C)[nH]c3ccccc23)nc2ccccc2c1=O	-79	-23	44	0	1	20
COc1ccc2nc3cc(Cl)ccc3c(Nc3ccc(O)c(CN4CCN(C)CC4)c3)c2c1	-49	-5	.	95*	6	-60
COc1cc(C(=O)N2Cc3cc4ccccc4nc3C2C)cc(OC)c1OC (stereo not drawn)	11	3	.	7	3	12
COC(=O)[C@]12CCCCC=C1N(CCC1=CCCCC1)C(=O)[C@H](CC(=O)NCc1ccccc1)C2	-2	.	.	.	-6	.
COCCn1ccc2c(OCC(=O)Nc3cc(OC)ccc3OC)cccc2c1=O	9	3	44	52*	-2	20
N=C1/C(=C/c2cccn2Cc2ccc(Cl)cc2)C(=O)N=C2SC=CN12	-6	-50*	22	24	-4	34
C[C@H]1C[C@H]2[C@@H]3CCC4=CC(=O)C=C[C@]4(C)[C@@]3(Cl)[C@@H](O)C[C@]2(C)[C@@]1(O)C(=O)CO	25	-24	9	-13	2	64*
CC(C)(C)c1ccc(S(=O)(=O)/N=C2\C=C(NS(=O)(=O)c3ccccc3)C(=O)c3ccccc32)cc1	-10	-16	34	29	-7	82*
COc1ccc(S(=O)(=O)c2c(N)n(Cc3ccco3)c3nc4ccccc4nc23)cc1	21	5	6	17	24*	4
COc1cc(C(=O)c2nccc3cc(OC)c(OC)cc23)c([N+](=O)[O-])cc1OC	19	-34	21	-6	-3	86*
CCOc1ccc(-n2c(N)c(C(=O)NCc3ccco3)c3nc4ccccc4nc32)cc1	0	-2	24	34	33*	6
SMILES	HIF-2a block	KKLEB cytotox	Mdm2-MdmX inh	Peg3 prom inh	ABHD5 PLIN5 PPI	CF NFkB inh
O=C(Nc1ccc(N2CCOCC2)cc1)c1ccc([N+](=O)[O-])o1	31	-7	45	102*	-1	6
O=C(C[C@@H]1C/C=C/CC[C@@H](Cc2ccc(F)cc2)C(=O)OC[C@H](Cc2ccccc2)NC1=O)N[C@H](CO)Cc1ccccc1	3	-17	-7	55*	-5	12
CC(C)C[C@H]1CNC(=S)N1C[C@H]1CCCN1C[C@H](CC(C)C)N1C[C@H](Cc2ccc(O)cc2)N(CC2CCCCCC2)C1=S	2	-26	.	87*	5	37
CCc1nc2ccc(C(=O)N(C)Cc3ccco3)cn2c1N(C)Cc1ccc(OC)cc1	13	-6	.	18	4	32
Cc1cccc(C(O)c2ncc(-c3ccc4ccccc4c3)[nH]2)c1C (stereo not drawn)	-67	-22	.	-23	-1	26
Cc1cc(C(=O)NNS(=O)(=O)c2cc(C(=O)O)ccc2Cl)c(C)n1-c1ccccc1	64*	-14	21	39	7	9
CS(=O)(=O)c1ccc(Cl)c(NC(=O)CCN2C(=O)NC3(CCCC3)C2=O)c1	7	10	10	11	3	-4
Cc1oc(-c2ccc3c(c2)OCCO3)cc1C(=O)NCC(=O)O	-89	3	-7	-60	22*	-45
O=c1[nH]c(C2CCCN(S(=O)(=O)c3cccc(Cl)c3)C2)nc2c1nnn2Cc1ccc2c(c1)OCCO2 (stereo not drawn)	23	13	17	51*	13	17
CCCn1c(NC(=O)c2ccco2)nc2ccccc21	4	-2	41	-7	10	-3
COc1ccc(CC(N)c2csc(Nc3nncc4ccccc34)n2)cc1 (stereo not drawn)	-9	-17	.	121*	8	7
C#CCN(C[C@H]1[C@H](OC(=O)NCc2ccccc2F)[C@H](OC(=O)NCc2ccccc2F)C[C@@H](C(=O)OC)[C@H]1C(=O)OC)S(=O)(=O)c1ccc(C)cc1	-2	18	.	6	-3	-12
CC(=O)Nc1cc(-c2cccc(C(=O)NCCN(C)C)c2)cn2c(-c3ccc(C(C)=O)cc3)cnc12	26	-19	.	-5	7	0
Clc1ccccc1CSc1cnnc2ccccc12	-177	-2	.	-101	1	12
Cc1cc(NC(=O)/C=C/c2cccc(Cl)c2)n(-c2nc3ccccc3[nH]2)n1	-71	-56*	43	7	12	54*
CN(C)C(=O)c1ccc2c(c1[N+](=O)[O-])C(=O)c1ccccc1C2=O	-138	-4	14	-88	-2	19
COc1ccc(Nc2nc(Nc3ccc(OC)cc3)nc(-n3[nH]c(=O)c(C)c3C)n2)cc1	-40	-31	28	48	4	87*

Screening data as filed in PubChem BioAssay.
